# Bioassay records (PubChem)
# Only some compounds are listed: those with a hit (about 9.9% of all), similar ones and a draw of the others.
# IL1B secr inh – inflammasome signaling inhibition, IL-1 beta readout; THP-1 LPS/ATP IL-1B secretion, AlphaLISA, 16 h; hits give low values; AID 743279; hit rate 4.7% among 360,000; activity change, % at 57.5 µM; in the data active = activity change below about -50%; inconclusive = mostly about -30% to -49%; note: % is set by controls: 0 for no effect and ±100 for the full control effect
#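 Secreted IL-1B measured by AlphaLISA bead assay after 16 h compound exposure of THP-1 cells; compounds (final up to 57.5 uM) added 1 h before LPS (250 ng/mL) and ATP (1.25 mM) stimulation; lower signal means less secretion.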
# MCF10A rerep – inducers of DNA re-replication in MCF 10A breast cells; MCF 10A DNA re-replication, Hoechst nuclear intensity, 48 h; AID 624296; Potency, µM (highest dose often 46.1 µM), inactives show at the highest dose activity, positive = re-replication, hits mostly activators; hit rate 2.9% among 350,000; note: potency is the fitted concentration of half-maximal effect; % of control where 0% means no effect; nearly all actives have a fitted effect of over 50% in size
# SW480 rereplic – induces DNA re-replication in SW480 colon adenocarcinoma cells | SW480 DNA re-replication, Hoechst DNA content imaging, 48 h | Potency, µM (highest dose often 46.1 µM), for inactives: top-dose re-replication activation, most hits filed as activators | hit rate 1.8% among 340,000; note: potency is the fitted concentration of half-maximal effect; % of control where 0% means no effect; nearly all actives have a fitted effect of over 55% in size
#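 Compounds, transferred as 23 nL by pin tool, were incubated with cells for 48 hr; DNA content per nucleus was then quantified by Hoechst staining and fluorescence plate imaging.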
# KB-V1 MDR tox – kills drug-selected multidrug resistant KB-V1 cells | hit rate 3.4% among 400,000 | KB-V1 MDR cells viability, CellTiter-Glo, 72 h | Potency, µM (titrated, usually from 46.1 µM), actives largely listed as cytotoxic; note: potency is the fitted concentration of half-maximal effect; % is set by controls: 0 for no effect and ±100 for the full control effect; nearly all actives have a fitted effect of over 60% in size
#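 Readout: CellTiter-Glo luminescence, 10 min after addition. Cells: KB-V1 MDR subline, 72 h at 37 degrees C with compound. Analysis: corrected, normalized data fitted to concentration-effect curves.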
# KB-3-1 tox – KB-3-1 parental cell cytotoxicity; KB-3-1 viability, CellTiter-Glo ATP luminescence, 72 h; Potency, µM (titrated, usually from 46.1 µM), most hits filed as cytotoxic; hit rate 1.4% among 400,000; AID 1347075; note: potency is the fitted concentration of half-maximal effect; % is set by controls: 0 for no effect and ±100 for the full control effect; nearly all actives have a fitted effect of over 60% in size
#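 Luminescent ATP read-out (CellTiter-Glo) measures survival of drug-naive KB-3-1 cells after 72 h compound exposure at 37 °C. Titration series was screened from lowest to highest concentration, with DMSO vehicle plates as background controls.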
# Numbers without * were called inactive; i = inactive; ? = inconclusive; / = not tested or not shown; [ ] = dose if it differs, or a comment. Unless noted, calls come from the whole dose curve; as a rule, active = well fitted curve in the direction sought with a large enough effect; inconclusive = small, poorly fitted or top-dose-only effect, or another doubt; inactive = no such curve, though single readings can be large; an effect the other way counts as inactive or inconclusive.
SMILES,IL1B secr inh,MCF10A rerep,SW480 rereplic,KB-V1 MDR tox,KB-3-1 tox
Cc1cc(NC(=O)CSc2nnc(C3COc4ccccc4O3)n2C)no1 (stereo not given),-11,-18%,-2%,i,i
CCOC(=O)c1ccccc1NC(=O)N1CCCn2nc(C)cc21,/,/,/,?,i
CCOC(=O)N1CCN(C(=O)c2ccc(Oc3ccc([N+](=O)[O-])cc3)cc2)CC1,-11,-2%,3%,7.3µM*,i
Cc1cc(OCC(=O)C(C)(C)C)c2c(-c3ccccc3)cc(=O)oc2c1,70,25%,-8%,i,i
Cc1ccc(S(=O)(=O)/C(C#N)=C/c2c(N3CC(C)OC(C)C3)nc3ccccn3c2=O)cc1 (stereo not given),5,6%,2%,i,i
COc1cc(C(=O)N2CCCC(c3nc(-c4cccs4)no3)C2)cc(OC)c1OC (stereo not given),15,-1%,-8%,i,i
COc1cc(/C=N\NC(=O)CN2CCOCC2)ccc1OCC(=O)Nc1ccc(C)c(C)c1,-6,2%,1%,i,i
O=C(O)C1(c2ccccc2)CCN(S(=O)(=O)c2cccc(Cl)c2)CC1,10,-14%,-13%,?,?
CC(C)c1csc(CN2CCC(CO)(Cc3cccc(F)c3)CC2)n1,-59*,?,-1%,?,?
COCCN=C1Sc2nc3ccc(C)cc3cc2CN1Cc1cccs1,-87*,-3%,3%,i,i
O=C(/C=C/c1ccccc1[N+](=O)[O-])N1CCN(C(=O)c2ccco2)CC1,-3,-31%,4%[1.84 µM],i,i
CCOC(=O)C1CCN(C(=O)c2c(C)oc3c2C(=O)c2ccccc2C3=O)CC1,-76*,?,12µM*,18µM*,?
Cc1cc(S(=O)(=O)c2ccc(Cl)cc2)nc(S(=O)(=O)c2ccc(Cl)cc2)c1C#N,-103*,/,/,?,9.2µM*
CCNC(=O)C1(C)CCN(C(=O)c2ccc(C(=O)OC)cc2)C1 (stereo not given),30,/,/,i,i
Nc1ccc(/C=C/C(=O)c2ccco2)cc1,-23,18%,2%,i,i
O=C(NCC(=O)N(CC1CCCO1)C1(C(=O)NC2CCCCC2)CCCCC1)c1ccccc1 (stereo not given),-1,1%,2%,3.3µM*,i
Clc1ccc(OCc2nnc(SCc3nc4ccccc4[nH]3)n2Cc2ccco2)cc1,197,24%,15%,5.8µM*,?
CCN1CCCC1CN(Cc1cc2ccc(C)cc2[nH]c1=O)C(=S)Nc1ccc(OC)cc1OC (stereo not given),-52*,-4%,4%,i,i
Cc1ccc(C(=O)OCC(=O)Nc2ccccc2)cc1NC(=O)c1ccco1,15,127%[0.0737 µM],?,i,i
O=C(CSc1nc(=O)n2ccccc2n1)NC1CCCCC1,8,-1%,1%,i,i
CN(C)c1ccc(/C=C/c2cc3ccccc3c[n+]2C)cc1,/,/,/,i,0.82µM*
CC(=O)N1CCC2(CC1)C/C(=N\NC(=S)Nc1ccccc1F)c1cc(O)ccc1O2,-76*,?,?,i,?
O=C(Nc1cccc(F)c1)N1CC=C(n2c(=O)[nH]c3ccccc32)CC1,-59*,0%,-7%,i,i
CCN1C(=O)[C@@H]2[C@@H](c3ccc(-c4ccc(F)cc4)c(OC)c3)N3CCC[C@@]3(C(=O)OC)[C@@H]2C1=O,-7,-40%,-1%,i,i
O=C(CN1CCC(C(O)(c2ccccc2)c2ccccc2)CC1)Nc1cc(Cl)ccc1Cl,-67*,-46%,?,18µM*,i
SMILES,IL1B secr inh,MCF10A rerep,SW480 rereplic,KB-V1 MDR tox,KB-3-1 tox
COC(=O)c1cc(C)ccc1/C=C1/Cc2c(C)cc(C)cc2C1=O,-7,3%,27%,16µM*,i
O=C(c1cccn2c(=O)c3ccc(Cl)cc3nc12)N1CCN(Cc2ccc3c(c2)OCO3)CC1,-26,16µM*,16µM*,i,i
Cc1ccc(C)c(NC(=O)CSc2nnc3n2CCCCC3)c1,8,0%,4%,i,i
COc1cc(OC)c(OC)cc1/C=C1\CCC(C2CCCC2)C1=O (stereo not given),-51*,?,?,?,i
COc1cc(CNn2nnnc2N)cc(Br)c1OCC(=O)NC(C)(C)C,26,-188%[0.0737 µM],2%,i,i
Cc1cc(O)c(C2=Nc3ccccc3SC(c3ccc(Cl)cc3)C2)c(=O)o1 (stereo not given),16,5.2µM*,/,?,i
CCCN(C(=O)c1cn(C)c(=O)c2ccccc12)c1ccccc1C,34,21%,-3%,i,i
CCOC(=O)N1CCN(C/C(C)=C/c2ccccc2)CC1,-14,14%,-9%,15µM*,i
COc1ccc(-c2nc3scc(-c4ccccc4)n3n2)cc1,79,3%,?,18µM*,?
CCCCC(=O)Oc1ccc2oc(-c3ccc(OC)cc3)cc(=O)c2c1,/,/,/,6.5µM*,i
Cc1ccc(S(=O)(=O)N2CCN(S(=O)(=O)c3ccccc3Br)CC2)cc1,-9,11%,-3%,i,i
COc1ccc(S(=O)(=O)N(CC(=O)O)c2ccccc2)cc1,-16,3.7µM*,5%,i,i
O=C(CSc1ncc(-c2ccccc2)n1C1CCCC1)N1CCc2ccccc21,-61*,0%,-7%,?,i
COc1ccc(OC)c(NC(=O)CC2C(=O)NCCN2C(=O)c2ccccc2)c1 (stereo not given),21,-1%,3%,i,i
Nc1nc(-c2ccc(Br)cc2)c(S(=O)(=O)c2ccccc2)s1,-69*,2%,2%,i,i
COc1ccc(O)c(C=Nc2cc(NC(C)=O)c(Cl)cc2Cl)c1,11,2%,-67%,i,i
CCN1CCN(Cc2cc(=O)oc3ccc(Cl)cc23)CC1,8,-4%,-1%,i,i
Cc1c(C)c2ccc(OC(C)C(=O)NCCCN3CCOCC3)c(C)c2oc1=O (stereo not given),19,0%,-3%,i,i
COc1cccc(C(=O)Nc2ccc(Oc3cccc(C(F)(F)F)c3)nc2)c1,-80*,?,?,?,?
CCOC(=O)N1CCN(C(=O)CN(c2ccc(OCc3ccccc3)cc2)S(C)(=O)=O)CC1,-14,-14%,-4%,5.2µM*,i
OCCN=c1cc(-c2ccccc2)oc2ccc(Cl)cc12,-70*,?,?,16µM*,?
Cc1cc(C)nc(CCNC(=O)CC2C(=O)NCCN2Cc2ccccc2)n1 (stereo not given),16,-5%,-1%,?,i
CC1CCN(CCc2nc3cc(NC(=O)COc4ccc(Cl)cc4)ccc3n2C)CC1,-96*,16µM*,18µM*,i,?
COc1ccc(C2=Nc3nc(-c4ccccc4)cn3C(c3ccc(OC)cc3)C2)cc1 (stereo not given),-23,?,16µM*,i,i
